From PubChem BioAssay
AmpC inh no detg: qHTS Inhibitors of AmpC Beta-Lactamase (assay without detergent). P00811. AmpC nitrocefin hydrolysis, absorbance 480 nm, 0.0001% Triton. Potency, µM (titrated, usually from 57.1 µM), for the others: top-dose activity change, negative = inhibition, most hits filed as inhibitors. 330,000 tested, 0.52% active;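 further: plate controls were no compound for no effect and no enzyme for full effect; nearly all actives have a fitted effect of over 20% in size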
Target sequence (P00811 whole entry, looked up): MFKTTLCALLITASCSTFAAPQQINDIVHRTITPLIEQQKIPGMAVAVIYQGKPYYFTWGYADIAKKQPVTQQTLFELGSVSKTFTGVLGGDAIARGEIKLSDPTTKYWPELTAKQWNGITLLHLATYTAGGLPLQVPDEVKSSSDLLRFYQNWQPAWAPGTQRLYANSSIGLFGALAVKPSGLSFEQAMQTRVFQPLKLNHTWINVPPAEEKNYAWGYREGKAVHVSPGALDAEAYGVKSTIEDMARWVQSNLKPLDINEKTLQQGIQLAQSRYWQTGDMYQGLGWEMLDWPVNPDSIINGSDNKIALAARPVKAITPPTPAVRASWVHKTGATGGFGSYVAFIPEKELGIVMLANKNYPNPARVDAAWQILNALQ
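AmpC (5.3 nM in the dispensed reagent) in 20 mM phosphate pH 7.0 with 0.01% (detergent screen) or 0.0001% Triton X-100 was preincubated with compounds for 15 min at room temperature. Nitrocefin was then added from an 800 uM solution, and hydrolysis was followed at 480 nm.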
Sm TGR inh: qHTS Assay for the Inhibitors of Schistosoma Mansoni Peroxiredoxins | Schistosoma mansoni thioredoxin glutathione reductase (TGR), Q962Y6 | 360,000 tested, 3% active | Potency, µM (top dose mostly 114 µM), without a hit: at the highest dose activity change, negative = inhibition, most hits filed as inhibitors | purified TGR, DTNB reduction, TNB absorbance 405 nm | AID 485364, 2010; further: nearly all actives have a fitted effect of over 60% in size
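Kinetic colorimetric format: TGR-catalysed, NADPH-driven DTNB reduction monitored via TNB absorbance. Enzyme dispensed at 20 nM; compound exposure 15 min at room temperature before reaction start.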
AmpC inh detg: qHTS Inhibitors of AmpC Beta-Lactamase (assay with detergent) | Potency, µM (series often up to 114 µM), without a hit: top-dose activity change, negative = inhibition, actives largely listed as inhibitors | AID 485294, 2010 | AmpC hydrolysis of nitrocefin, absorbance 480 nm, 0.01% Triton | P00811 | 370,000 tested, 0.041% active;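 further: 0% = no-compound wells and -100% = no-enzyme wells; nearly all actives have a fitted effect of over 25% in size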
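20 mM phosphate pH 7.0 + 0.01% (detergent screen) or 0.0001% Triton X-100; 5.3 nM AmpC reagent; cpd preinc 15 min RT; nitrocefin (800 uM stock) to start; A480 q20 s × 4 min; Activity was normalised to no-enzyme and no-compound control wells.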
An asterisk follows results filed as active; ? = inconclusive; / = no result given. In the library only some 3.3% were active in any assay of this set; here they are far more common. The call rests on the fitted dose curve; in most records, active means well fitted curve in the direction sought with a large enough effect; inconclusive means small, poorly fitted or top-dose-only effect, or another doubt; inactive means no such curve, though single readings can be large; an effect the other way counts as inactive or inconclusive. Unless noted, on the % scale 0 is the no-effect control and ±100 the full control effect; potency means the concentration at half of the fitted maximal effect.

SMILES	AmpC inh no detg	Sm TGR inh	AmpC inh detg
CC(=O)c1ccc(Sc2nnnn2-c2ccccc2)c([N+](=O)[O-])c1	-22%	35µM*	-7%
CCOc1ccc2nc(Cl)c(C3CC(c4ccco4)=NN3S(C)(=O)=O)cc2c1 (stereo not drawn)	60%	32µM*	-2%
Cc1ccc(CNC(=O)COc2ccc(C)nc2[N+](=O)[O-])cc1	6%	-19%	-5%
CC(C)C[C@H](N)c1nnc(SCc2ccc(Cl)cc2Cl)o1	/	8%	0%
Cc1ccc(C2=NN(CC(=O)NCCc3ccc(Cl)cc3)C(=O)CC2)cc1	/	14%	23%
Cc1nc(CC(=O)Nc2ccc(C(N)=O)cc2)cs1	/	0%	10%
Cc1cccc(N2C(=O)CC(Cn3nc(C)cc3C)C2=O)c1 (stereo not drawn)	-9%	2%	0%
COc1ccc(N2C(=O)CC(N3CCN(C(=O)c4ccco4)CC3)C2=O)cc1 (stereo not drawn)	-14%	?	-10%
CN(C)CCNC(=O)Cc1ccc(NC(=O)N2CCCCc3ccccc32)cc1	/	-12%	13%
COc1cccc(C2C(C#N)=C(N)Oc3cc(C)n(Cc4ccco4)c(=O)c32)c1 (stereo not drawn)	-37%	?	?
COCCNC(=O)CCCn1c(SCC(=O)Nc2ccc(F)cc2)nc2c(sc3ccccc32)c1=O	/	1%	0%
O=C1OC(c2ccccc2)=C/C1=C/c1cccs1	-57%	-34%	?
Cc1ccc(CNC(=O)C2CCN(c3nc4ccccc4n(C)c3=O)CC2)cc1	/	-9%	1%
CN(CC(=O)Nc1ccccc1Cl)C(=O)COC(=O)c1nc(Cl)c(Cl)c(Cl)c1Cl	84%	18µM*	5%
CCCCC(=O)N1CCc2cc(OC)c(OC)cc2C1COc1ccc(C(=O)OCC)cc1 (stereo not drawn)	/	2%	7%
CCC1Oc2ccc(C)cc2N(CC(=O)N(Cc2cccnc2)Cc2cccc(F)c2)C1=O (stereo not drawn)	128%	-10%	-8%
CCn1c(CN2CCC(C)CC2)nc2cc(NC(=O)COc3ccc([N+](=O)[O-])cc3)ccc21	/	1%	24%
COc1ccc(-n2c3c(cc(C(=O)Nc4cccc(C)n4)c2=O)C(=O)CC(C)(C)C3)cc1	-1%	/	4%
COc1cc2[nH]c(=O)n(CCCC(=O)NCc3ccc(Cl)cc3)c(=O)c2cc1OC	/	-8%	-1%
CC(C)NC(=O)NC1C2CC3CC(C2)CC1C3 (stereo not drawn)	-13%	89µM*	-9%
CCOC(=O)c1cnc2c(ccc3ccccc32)c1Nc1ccc(OC)cc1OC	/	-1%	9%
CCC(C)NC(=O)c1cc2n(n1)CCCN(Cc1ccc(C)cc1)C2=O (stereo not drawn)	/	-2%	-2%
CCOc1ccc(NC(=O)Cn2c(=O)cc(C)c3c(C)nn(-c4cccc(Cl)c4C)c32)cc1	/	2%	22%
CCCc1nc(Cl)c(C#N)c2c1CCCC2	-8%	25µM*	4%
CCOc1ccccc1C1C(C(=O)Nc2ccccc2)=C(C)Nc2nc(-c3ccccc3)nn21 (stereo not drawn)	/	-1%	9%
SMILES	AmpC inh no detg	Sm TGR inh	AmpC inh detg
COc1ccc2nc(SCC(=O)N3CC(=O)Nc4ccccc43)c(C#N)cc2c1	-52%	-13%	?
CCSc1nnc2ccc(-c3ccco3)nn12	-4%	35µM*	0%
Cc1ccc(C(c2c(O)nc3n(c2=O)CCS3)c2c(O)nc3n(c2=O)CCS3)cc1	-21%	2.8µM*	?
O=C(Cn1nc(-c2ccccc2)c2cnc3ccccc3c21)Nc1ccccc1	/	1%	2%
CC(C)(C)CN1CCNC(=O)C1CC(=O)N1CCOc2ccccc2C1 (stereo not drawn)	41%	40µM*	1%
Cc1cc2nc(-c3cccc(NC(=O)C(C)C)c3C)oc2cc1C	/	19%	7%
Cn1ccc2cc(S(=O)(=O)N3CCCC(C(=O)NCc4ccccc4)C3)ccc21 (stereo not drawn)	/	-2%	3%
CCOC(=O)N1CCN(Cc2c(O)ccc3ccccc23)CC1	27%	0.28µM*	-7%
COc1ccc(N2C(=O)/C(=C\c3ccco3)N=C2SCC(=O)N(C(C)C)C(C)C)cc1Cl	-29%	?	?
O=C(CN1C(=O)COc2ccc(S(=O)(=O)N3CCCC3)cc21)N1CCN(c2cccc(C(F)(F)F)c2)CC1	/	-1%	?
Oc1cc2c(cc1O)[C@H]1c3ccc(O)c(O)c3OC[C@@]1(O)C2	-16%	2.2µM*	0%
CCOC(=O)c1nc2cc3n(c(CC(C)C)c-2c1C)CC(C)=C3C	10%	56µM*	?
CCN1CCOC(=O)C1CC(=O)Nc1ccccc1C(F)(F)F (stereo not drawn)	/	10µM*	0%
